Screening results from PubChem.
Shiga toxin inh: A qHTS for Small Molecule Inhibitors of Shiga Toxin; Vero cells, Shiga toxin protein synthesis inhibition reporter; inhibition, % at 38.7 µM; 290,000 compounds, 9.2% hits; AID 2315, 2010; in the data active = inhibition mostly above about 28%, no sharp cut-off; inactive = mostly below about 43%
FBPA Giardia inh: qHTS Assay for Inhibitors of Fructose-1,6-bisphosphate Aldolase from Giardia Lamblia; purified Giardia FBPA; Potency, µM (doses to about 59.6 µM), most hits filed as inhibitors; 290,000 compounds, 0.71% hits; also: nearly all actives have a fitted effect of over 55% in size
Target sequence (A8B2U2 whole entry, looked up): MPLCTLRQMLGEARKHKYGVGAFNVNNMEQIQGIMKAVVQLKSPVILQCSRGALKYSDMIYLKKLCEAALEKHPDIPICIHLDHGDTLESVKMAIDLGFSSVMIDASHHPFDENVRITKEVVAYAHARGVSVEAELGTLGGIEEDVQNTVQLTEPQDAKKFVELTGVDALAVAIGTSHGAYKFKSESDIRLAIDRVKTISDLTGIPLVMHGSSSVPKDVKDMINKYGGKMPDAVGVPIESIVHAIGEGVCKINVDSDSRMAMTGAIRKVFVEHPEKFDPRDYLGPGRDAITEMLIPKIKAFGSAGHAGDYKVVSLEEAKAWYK
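Giardia FBPA (40 nM reagent) was preincubated 10 min at RT with compound (up to 57.5 uM final), then substrate plus GAPDH/TPI/NAD/arsenate coupling system with diaphorase/resazurin was added; resorufin fluorescence (525/598 nm) was read after 20 min.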
Cycloheximide cs: Cycloheximide Counterscreen for Small Molecule Inhibitors of Shiga Toxin; AID 2314, 2010; cell reporter, cycloheximide protein synthesis inhibition counterscreen; max response, %; 300,000 compounds, 12% hits; in the data active = max response mostly above about 13%, no sharp cut-off; inactive = mostly below about 14%; also: read at 38.3 µM for the half of the compounds with a filed dose
Pf growth 96h: Primary qHTS for delayed death inhibitors of the malarial parasite plastid, 96 hour incubation; P. falciparum luciferase reporter growth, 96 h; Potency, µM (series often up to 28.7 µM), usual class: inhibitors; 320,000 compounds, 6.9% hits
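96 h incubation, 37 C, 5% CO2, of luciferase-reporter P. falciparum-infected RBCs (2% hematocrit, 0.05% parasitemia final) with test compounds; endpoint luminescence.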
NS1 function inh: qHTS Assay for Inhibitors of Influenza NS1 Protein Function; Potency, µM (doses to about 46.1 µM); 270,000 compounds, 0.4% hits; calls by dose curve; also: actives are rising curves; nearly all actives have a fitted effect of over 50% in size
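Compounds were scored for reversing the slow growth caused by influenza A NS1 in S. cerevisiae, measured by optical density at 600 nm. Assay medium contained 2% galactose at pH 6.0; NS1-free yeast of the same strain were the positive control.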
Pf growth 48h: Primary qHTS for delayed death inhibitors of the malarial parasite plastid, 48 hour incubation; Potency, µM (highest dose often 28.7 µM), actives largely listed as inhibitors; P. falciparum luciferase growth in erythrocytes, 48 h; 310,000 compounds, 5.9% hits
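Luciferase-expressing parasites in RBCs, 2% Hct / 0.1% parasitemia final; RPMI 1640 + 0.5% Albumax; 37 C, 5% CO2, one generation; luminescence read-out, lower signal = inhibition.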
Hits are given with their value; - = inactive; ? = inconclusive; . = no result shown; + = active, no number; [ ] = remark or other dose. This is a sample that favours compounds with a hit; in the whole collection about 21% have one here. Unless noted, calls follow the shape of the dose curve; as a rule, active = well fitted curve in the direction sought with a large enough effect; inconclusive = small, poorly fitted or top-dose-only effect, or another doubt; inactive = no such curve, though single readings can be large; an effect the other way counts as inactive or inconclusive.

SMILES | Shiga toxin inh | FBPA Giardia inh | Cycloheximide cs | Pf growth 96h | NS1 function inh | Pf growth 48h
CC1CCC2=NN(C(=O)c3ccco3)C(O)(C(F)(F)F)C2C1 (stereo not given) | - | - | - | - | - | -
Cn1nnc(NC(=O)c2ccc3ccccc3c2)n1 | + | - | 30 | ? | - | ?
Cc1ccnc(N=Cc2c(O)ccc3oc4c(c23)CCCC4)c1 | - | - | 26 | - | - | -
COc1cc(-c2csc(C)n2)ccc1O | - | - | - | . | - | -
Cc1ccc(C)c(NC(=O)CN(C)C(=O)c2ccncc2)c1 | - | - | - | - | - | -
Cc1onc(-c2ccccc2)c1C(=O)NCC(O)c1ccccc1 (stereo not given) | - | - | - | - | - | -
Cc1noc(C)c1C(=O)OCC(=O)c1c[nH]c2ccccc12 | - | - | - | ? | - | 9.3µM
O=C(Nc1ccc(F)cc1)Nc1cc(S(=O)(=O)N2CCOCC2)ccc1N1CCCC1 | - | - | - | -[5.75 µM] | . | -
CC1(C)CC(=O)c2cnc(N3CCc4ccccc4C3)nc2C1 | 89.3 | - | 24.0 | - | - | -
O=C(NC(=S)Nc1cc([N+](=O)[O-])ccc1O)c1ccc2c(c1)OCO2 | 82.6 | - | 42.1 | - | - | -
CC(=O)N1CCc2c(sc(NC(=O)c3ccc(S(=O)(=O)N(C)C)cc3)c2C#N)C1 | . | . | . | . | - | .
O=C(COC(=O)c1ccc(Cl)c(S(=O)(=O)N2CCc3ccccc3C2)c1)Nc1ncc(Cl)cc1Cl | - | - | - | - | - | -
COc1cc(CNC(=O)c2ccccc2NC(=O)C2=C(C)OCCS2)cc(OC)c1OC | - | . | - | ? | - | 13.1µM
O=C(C(=O)N1CCN(c2ccccc2)CC1)c1cn(CC(=O)N2CCCCCC2)c2ccccc12 | - | - | - | ? | ? | 9.3µM
COc1ccc(-c2cn(Cc3cccc(OC)c3)nn2)cc1 | 82 | - | 29 | - | - | -
CCN(CC(=O)Nc1ccc(NC(C)=O)cc1)C(=O)c1ccc2c(c1)OCCO2 | . | . | . | ? | . | -
COc1ccc(OC)c(CNS(=O)(=O)c2cn(C)cn2)c1 | - | . | - | - | - | -
O=C(NCc1ccccc1)C1Cc2ccccc2CN1C(=O)c1ccco1 (stereo not given) | - | - | - | - | . | -
Fc1ccc(OCc2cc(-c3ccccc3)no2)cc1 | 90 | - | 69 | - | - | .
CCCC(=O)c1ccc(N2CCN(S(=O)(=O)c3ccccc3)CC2)c(F)c1 | - | - | - | - | - | ?
CC(OC(=O)CCc1ccccc1)C(=O)Nc1ncc(Cl)cc1Cl (stereo not given) | - | . | - | - | - | -
CCN(CC(=O)Nc1c(F)cccc1F)C(=O)c1cc(S(=O)(=O)N2CCOCC2)ccc1N1CCCC1 | . | . | . | ? | . | -
CCCOc1cccc(C(=O)Nc2ccc3c(c2)OCCO3)c1 | 71 | - | 24 | ? | - | -
COc1ccc(-c2nc3ccccc3c(=O)[nH]2)cc1 | 56 | - | 43 | - | - | -
CC(C)c1cc(C(=O)Nc2cccnc2)no1 | 48 | - | 37 | . | - | -
SMILES | Shiga toxin inh | FBPA Giardia inh | Cycloheximide cs | Pf growth 96h | NS1 function inh | Pf growth 48h
Cc1ccc2c(CC(=O)NNC(=O)c3ccccc3O)coc2c1 | . | . | . | ? | . | -
CC(C)(C)CN1CCNC(=O)C1CC(=O)NCCc1ccccc1C(F)(F)F (stereo not given) | - | - | - | - | - | ?
COc1ccc2nc(NC(=O)CC3Oc4ccccc4NC3=O)sc2c1 (stereo not given) | - | - | - | - | - | -
O=C(Nc1ccc(Nc2ccncc2)cc1)c1ccc(Nc2ccnc3ccc([N+](=O)[O-])cc23)cc1[N+](=O)[O-] | - | - | - | 0.52µM | - | 1.5µM
CCCCCCCCCCCCCCCCCC(=O)OC[C@@H](O)[C@H]1OC[C@H](O)[C@H]1O | . | . | . | - | . | -
CSCC[C@H](N)C(=O)N1CCC(C(=O)N[C@@H](C)C(=O)NCc2ccc(F)cc2)CC1 | - | ? | - | - | - | -
COc1ccc(C(=O)NN/C(C)=C/C(=O)C(F)(F)C(F)(F)C(F)(F)F)cc1 | 44 | - | 22 | ? | - | -
COc1ccc(N2CCN(C(=S)Nc3ccc(F)cc3)CC2)cc1 | . | - | - | 15µM | - | -
Cc1ccc2cccc(Oc3ncnc4scc(-c5ccccc5)c34)c2n1 | - | - | - | ? | - | 10.4µM
